Compound activity deposited in PubChem BioAssay by Sanford-Burnham Center for Chemical Genomics.
Sampled rows, rich in hits. Any-hit rate of the full collection: about 4%.
HIF-2a block = blocks HIF-2a reporter activity | AID 624352 | 786-0 RCC cells HIF-2a reporter, luciferase luminescence, overnight | 0.72% of 360,000 active | inhibition, % at 18.8 µM;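 active means inhibition of the luminescence signal of 40% or more relative to plate controls, in a single-dose primary screen at 18.75 µM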
KKLEB cytotox = CF airway cell cytotoxicity counter-screen; KKLEB CF airway cells viability, ATPlite luminescence, overnight; active compounds read low; cells stimulated with P. aeruginosa culture filtrate; activity change (cytotoxicity), % at 5 µM; 0.36% of 360,000 active; AID 602141;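 active means corrected activity change at or below -50% at 5 µM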
Peg3 prom inh = reduces Peg3 promoter-driven luciferase expression in HeLa. HeLa PEG-Prom luciferase reporter, luminescence, overnight. 1.7% of 360,000 active. inhibition, % at 20 µM. AID 588405;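 active means inhibition of at least 50% at 20 µM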
TWEAK-Fn14 inh = inhibitors of TWEAK-Fn14 interaction signaling | TWEAK-stimulated Fn14 reporter cells, luciferase luminescence, 8 h | inhibition, % at 10 µM | 2% of 360,000 active; in the data active means inhibition above about 50%
CF NFkB block = inhibitors of cystic fibrosis induced NF-kB; inhibition, % at 5 µM; 0.86% of 360,000 active; KKLEB NF-kB-GFP reporter, PAF-induced, GFP fluorescence overnight;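 active means at least 50% inhibition at 5 µM, scaled per plate between neutral and stimulator controls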;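 further: PAF is a Pseudomonas aeruginosa culture filtrate used as stimulus; plate controls were PAF-stimulated DMSO wells for no effect and unstimulated DMSO wells for full effect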
TROY signal inh = inhibitors of TROY-dependent NF-kB signaling. Q293 LMP1-TROYcd NF-kB luciferase reporter, 4 h. inhibition, % at 10 µM. 0.98% of 360,000 active. AID 1347056;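 active means compounds whose plate-normalised and pattern-corrected inhibition of the luciferase reporter signal at the single screening dose is 50% or more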
CF NFkB conf = CF NF-kB inhibition confirmation, single concentration; shares compounds with CF NFkB block; KKLEB CF airway cells, PAF-induced NF-kB-GFP fluorescence, overnight; inhibition, % at 5 µM; 64% of 1,300 active; in the data active means inhibition above about 40%;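 further: stimulus PAF is a Pseudomonas aeruginosa filtrate and not platelet activating factor; plate controls were DMSO wells with stimulus for no effect and unstimulated DMSO wells for full effect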
Active calls of the source: *; nt = not tested or not shown.

SMILES | HIF-2a block | KKLEB cytotox | Peg3 prom inh | TWEAK-Fn14 inh | CF NFkB block | TROY signal inh | CF NFkB conf
Cc1cccc(-c2nc(CS(=O)CC(=O)NC3CCCC(C)C3C)c(C)o2)c1 (centres undefined) | -6 | -7 | 5 | -5 | 1 | 0 | nt
O=C1/C(=C/c2cccc(F)c2)Oc2cc(O)ccc21 | -115 | 7 | -117 | 2 | -6 | -11 | nt
OCCCNc1ncnc2scc(-c3ccc(Cl)cc3)c12 | 24 | -11 | 23 | 73* | 63* | 32 | 81*
COc1cccc(Nc2ncnc3ccc(Br)cc23)c1 | 11 | -14 | 16 | 63* | 62* | 35 | 87*
CCN(c1ccc(OC)cc1)c1ncnc2nc[nH]c12 | 18 | 3 | 13 | 59* | 66* | 38 | 86*
O=C(NCc1ccccc1)C1=C[C@@H](c2ccccc2)C[C@@H](OCc2ccc(CO)cc2)O1 | -6 | -3 | 2 | 0 | -5 | -39 | nt
COc1ccccc1OC(=O)c1cc2ccccc2oc1=O | 8 | 4 | -4 | -8 | -8 | -27 | nt
Cc1cccc(N=c2oc3cc(O)ccc3cc2C(N)=O)c1 | -116 | -15 | -179 | 10 | 68* | 10 | 72*
COC(=O)c1cc(NC(=O)Nc2cccc(Cl)c2)ccc1Cl | -294 | -30 | -71 | 78* | 50* | 37 | 35
COc1ccc(-c2sc3cc4c(cc3c2C#Cc2cncn2C)OCO4)cc1 | -21 | -3 | 26 | -18 | -58 | -11 | nt
COc1cccc2c(SCC(=O)N/N=C/c3ccccc3)cc(C)nc12 | 31 | -29 | 27 | 21 | 54* | 7 | 61*
Cc1nc([N+](=O)[O-])c(Sc2nc3ccccc3n2C)n1Cc1ccccc1 | 14 | -34 | 35 | 34 | 65* | 2 | 56*
COc1ccc(-c2cn[nH]c2-c2ccc(O)cc2O)cc1 | 19 | 8 | 11 | 74* | 70* | 45 | 94*
CCc1cc2c(-c3ccccc3)cc(=O)oc2cc1OC(C)C(C)=O (centres undefined) | -24 | -13 | -8 | -1 | 22 | 20 | nt
COc1ccc(N2CCN(C(=O)c3cc(-c4cccs4)nc4ccccc34)CC2)cc1 | -12 | -9 | 12 | 19 | 21 | 5 | nt
C=CCC[C@@H](CCCCC)OC(=O)/C=C/[C@H](O)[C@@H](O)C[C@@H](O)CC=C | 15 | nt | nt | 4 | nt | 6 | nt
CC(=O)c1c(C)n(-c2ccccc2)c2ccc(O)cc12 | 16 | -16 | 10 | 46 | 59* | 28 | 72*
COc1ccc(C(=O)N2CCN(c3ccccc3Cl)CC2)cc1S(=O)(=O)NC1CC1 | 17 | -9 | -20 | 15 | 6 | 22 | nt
COC(=O)[C@]1(C)N[C@H](CN(C)S(=O)(=O)c2ccc(C(F)(F)F)cc2)[C@@H]2C(=O)N(C)C(=O)[C@@H]21 | 7 | 6 | -3 | -11 | -38 | -25 | nt
COc1ccc(-c2cc(NC=O)c3ncc(-c4cc(OC)c(OC)c(OC)c4)n3c2)cc1 | -30 | -28 | -1 | 25 | 52* | 12 | 70*
CC(=O)NC(CC(C)C)C(=O)NC(Cc1ccccc1)C(=O)CCl (centres undefined) | -9 | -21 | 32 | 10 | 52* | 10 | 56*
CCn1c(SCC(=O)Nc2ccccc2C)nnc1-c1ccccc1O | -1 | 0 | 16 | 12 | -6 | 3 | nt
COc1ccc(CCn2c(=N)c(C(=O)NCc3ccco3)cc3c(=O)n4ccccc4nc32)cc1OC | 2 | -7 | 7 | -8 | -25 | -4 | nt
O=C(CN1C(=O)NC2(CCOc3ccccc32)C1=O)NCc1ccccc1 (centres undefined) | 20 | 10 | 15 | 3 | -13 | 5 | nt
Nc1nc(N)nc(-c2cc([N+](=O)[O-])ccc2O)n1 | -28 | -21 | 60* | 41 | 61* | 2 | 73*
SMILES | HIF-2a block | KKLEB cytotox | Peg3 prom inh | TWEAK-Fn14 inh | CF NFkB block | TROY signal inh | CF NFkB conf
CC1CC(C)CN(CCCNC(=O)Cn2cccc2C(=O)c2ccccc2)C1 (centres undefined) | 4 | -22 | -9 | -6 | 6 | 9 | nt
COc1ccc(-n2nc(C(=O)NCC(=O)NCCCN3CCOCC3)c3ccccc3c2=O)cc1 | 15 | 12 | 15 | -5 | 61* | 12 | 15
C=C(CCC(=O)c1ccccc1)C(=O)c1ccccc1 | -50 | -40 | 63* | 57* | 80* | -34 | -63
COC(=O)c1cc(=O)n(Cc2ccc(OC)cc2)c(=NCc2ccc(OC)cc2)s1 | 15 | 2 | 12 | -6 | 3 | 14 | nt
O=C(Oc1cc2oc(=O)cc(-c3ccccc3)c2cc1Cl)C1CCCCC1 | -4 | -17 | 2 | 21 | 64* | 44 | 87*
O=C(Nc1cccc(Cl)c1)Nc1cc(S(=O)(=O)N2CCCCC2)ccc1Cl | -22 | -46 | 66* | 84* | 50* | 56* | 75*
CC(=O)Oc1c(Br)cc(N(C(C)=O)S(=O)(=O)c2ccccc2)c2ccccc12 | -3 | -41 | -8 | 38 | 88* | 4 | 74*
COc1ccc(C(=O)Nc2ccc(O)c3c(=O)cc(-c4cccc(Cl)c4)oc23)cc1 | -46 | -33 | -57 | 36 | 50* | 9 | 2
O=c1c2ccccc2nc2ccc(NCc3ccco3)nn12 | -24 | -2 | -197 | 19 | -8 | -10 | nt
O=C(NCCCSc1ccccc1)c1cc(Br)ccc1O | -9 | -36 | 42 | 51* | 55* | 35 | 79*
Cc1ccc(SCCC(=O)OCC(=O)Nc2ccc(C(N)=O)cc2)cc1 | 7 | 22 | 0 | -10 | 9 | -6 | nt
O=c1c(-c2ccc(Cl)cc2)coc2c(CN3CCCCC3)c(O)ccc12 | 1 | 2 | 5 | 4 | 10 | -25 | nt
COc1ccc(OC)c(Nc2ncnc3ccc(Br)cc23)c1 | 33 | -24 | 37 | 36 | 54* | 18 | 68*
CCCCN1CCC(COC(=O)c2cc(Cl)c(N)c3c2OCCO3)CC1 | 6 | 2 | -8 | -8 | -10 | -9 | nt
COc1ccc(/C=N/NC(=O)c2[nH]c3ccc(Br)cc3c2-c2ccccc2)cc1 | 26 | -33 | -10 | -30 | 81* | 22 | 81*
CC1=C(/C=C/C(C)=C/C=C/C(C)=C\C(=O)O)C(C)(C)CCC1 | 13 | -9 | -20 | 10 | 66* | 2 | 70*
O=C1c2ccccc2NC(c2ccc3c(c2)OCO3)N1O (centres undefined) | -185 | 5 | -114 | 0 | -9 | -63 | nt
